In the supplement of paper PMC11732987, “Enantioselective OTUD7B fragment discovery through chemoproteomics screening and high-throughput optimisation” (Communications Chemistry, 2025):

Assays:
Assay in all cases: log2 ratio of Biotin-Ahx-Ub-VS probe labelling (fragment/DMSO); higher = less target engagement (more negative = stronger competition), active = hit call of the paper (q ≤ 0.05, log2 ratio ≤ -1)
Conditions in all cases: compound concentration: 200 uM; treatment time: 3 h
USP34 = USP34 (UniProt Q70CQ2)
In short: (§1)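 Each value is an average log2 ratio of fragment to vehicle, tested by unpaired t-test. The underlying Spectronaut label-free quantities were global-median-normalised, and only proteins with ≥2 unique peptides were included. Triplicate HEK293T lysate samples (495 µg) were exposed to fragment at 200 µM or vehicle for 3 h, then to Biotin-Ahx-Ub-VS at 0.5 µM final for 1 h, before NeutrAvidin enrichment of labelled DUBs, LysC and trypsin digestion, and diaPASEF LC-MS/MS.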

USP36 = molecular target: T1, USP36 (UniProt Q9P275)
T1 sequence (whole entry): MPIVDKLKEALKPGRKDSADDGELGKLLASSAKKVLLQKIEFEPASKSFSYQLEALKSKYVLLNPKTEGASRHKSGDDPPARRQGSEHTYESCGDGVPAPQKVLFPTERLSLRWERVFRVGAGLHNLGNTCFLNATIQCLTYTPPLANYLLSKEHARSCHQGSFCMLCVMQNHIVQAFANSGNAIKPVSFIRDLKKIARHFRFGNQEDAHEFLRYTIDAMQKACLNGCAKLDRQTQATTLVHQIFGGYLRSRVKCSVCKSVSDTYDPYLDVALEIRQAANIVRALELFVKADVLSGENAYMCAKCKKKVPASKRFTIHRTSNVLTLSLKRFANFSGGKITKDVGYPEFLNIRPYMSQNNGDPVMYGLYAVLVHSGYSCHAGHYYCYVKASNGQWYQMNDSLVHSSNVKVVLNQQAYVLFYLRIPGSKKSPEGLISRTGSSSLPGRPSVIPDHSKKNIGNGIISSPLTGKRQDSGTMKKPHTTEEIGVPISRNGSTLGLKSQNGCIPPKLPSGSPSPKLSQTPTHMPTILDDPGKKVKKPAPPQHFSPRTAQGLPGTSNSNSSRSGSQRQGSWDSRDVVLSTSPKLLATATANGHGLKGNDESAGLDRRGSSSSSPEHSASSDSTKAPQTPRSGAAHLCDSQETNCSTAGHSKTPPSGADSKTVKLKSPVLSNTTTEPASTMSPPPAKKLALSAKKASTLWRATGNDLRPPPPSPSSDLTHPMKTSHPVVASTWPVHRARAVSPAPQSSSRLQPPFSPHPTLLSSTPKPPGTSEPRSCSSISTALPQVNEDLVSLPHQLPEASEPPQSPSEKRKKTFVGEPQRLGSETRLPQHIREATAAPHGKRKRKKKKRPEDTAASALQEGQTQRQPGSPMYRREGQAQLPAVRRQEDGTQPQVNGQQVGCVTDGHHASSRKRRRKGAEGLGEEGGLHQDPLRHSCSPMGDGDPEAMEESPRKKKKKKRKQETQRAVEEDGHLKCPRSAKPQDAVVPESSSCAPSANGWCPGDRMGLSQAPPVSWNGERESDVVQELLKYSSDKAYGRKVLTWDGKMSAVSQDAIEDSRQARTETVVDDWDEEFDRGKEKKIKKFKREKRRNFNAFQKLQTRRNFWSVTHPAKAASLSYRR
In short: as §1

USP38 = molecular target: T2, USP38 (UniProt Q8NB14)
T2 sequence (whole entry): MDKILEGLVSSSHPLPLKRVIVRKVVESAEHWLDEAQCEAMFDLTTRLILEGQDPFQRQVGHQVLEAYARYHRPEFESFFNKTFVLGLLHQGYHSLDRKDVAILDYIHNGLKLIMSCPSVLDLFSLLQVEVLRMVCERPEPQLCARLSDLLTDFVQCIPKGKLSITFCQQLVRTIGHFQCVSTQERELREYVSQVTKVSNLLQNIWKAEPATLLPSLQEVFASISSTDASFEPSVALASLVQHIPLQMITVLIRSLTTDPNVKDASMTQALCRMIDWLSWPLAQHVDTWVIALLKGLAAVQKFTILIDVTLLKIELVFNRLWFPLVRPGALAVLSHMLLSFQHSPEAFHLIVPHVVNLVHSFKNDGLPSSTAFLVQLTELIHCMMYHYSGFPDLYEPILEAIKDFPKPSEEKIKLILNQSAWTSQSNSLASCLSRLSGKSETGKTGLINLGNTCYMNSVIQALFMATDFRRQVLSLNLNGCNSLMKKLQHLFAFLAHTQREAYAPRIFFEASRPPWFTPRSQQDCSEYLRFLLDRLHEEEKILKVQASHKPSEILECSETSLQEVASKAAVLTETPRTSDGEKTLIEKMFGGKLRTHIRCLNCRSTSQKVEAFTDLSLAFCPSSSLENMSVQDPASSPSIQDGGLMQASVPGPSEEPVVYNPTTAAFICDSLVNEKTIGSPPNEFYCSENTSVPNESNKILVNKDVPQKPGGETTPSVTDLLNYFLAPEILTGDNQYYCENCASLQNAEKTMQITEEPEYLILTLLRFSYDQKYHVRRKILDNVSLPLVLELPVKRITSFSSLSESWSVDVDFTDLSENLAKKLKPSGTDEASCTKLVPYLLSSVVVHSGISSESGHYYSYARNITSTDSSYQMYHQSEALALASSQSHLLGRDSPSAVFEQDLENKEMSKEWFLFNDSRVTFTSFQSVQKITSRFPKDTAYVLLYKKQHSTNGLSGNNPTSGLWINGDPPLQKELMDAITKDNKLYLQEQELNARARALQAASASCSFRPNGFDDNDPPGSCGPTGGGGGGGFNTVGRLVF
In short: as §1

USP39 = molecular target: T3, USP39 (UniProt Q53GS9)
T3 sequence (whole entry): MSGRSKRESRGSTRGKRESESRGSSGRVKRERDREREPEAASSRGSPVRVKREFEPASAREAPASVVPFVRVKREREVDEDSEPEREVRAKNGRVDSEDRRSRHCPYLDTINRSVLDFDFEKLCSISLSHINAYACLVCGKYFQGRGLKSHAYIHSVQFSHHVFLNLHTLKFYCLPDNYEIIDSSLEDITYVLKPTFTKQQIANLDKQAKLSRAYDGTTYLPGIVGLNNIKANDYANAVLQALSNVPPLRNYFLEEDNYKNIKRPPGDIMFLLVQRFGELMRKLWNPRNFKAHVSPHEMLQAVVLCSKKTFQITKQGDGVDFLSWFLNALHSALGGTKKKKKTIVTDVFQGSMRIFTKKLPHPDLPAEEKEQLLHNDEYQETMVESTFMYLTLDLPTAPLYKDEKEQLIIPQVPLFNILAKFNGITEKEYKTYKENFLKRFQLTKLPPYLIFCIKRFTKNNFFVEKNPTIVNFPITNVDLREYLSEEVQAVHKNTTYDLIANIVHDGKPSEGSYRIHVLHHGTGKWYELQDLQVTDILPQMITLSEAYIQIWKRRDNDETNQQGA
In short: as §1

USP4 = molecular target: T4, USP4 (UniProt Q13107)
T4 sequence (whole entry): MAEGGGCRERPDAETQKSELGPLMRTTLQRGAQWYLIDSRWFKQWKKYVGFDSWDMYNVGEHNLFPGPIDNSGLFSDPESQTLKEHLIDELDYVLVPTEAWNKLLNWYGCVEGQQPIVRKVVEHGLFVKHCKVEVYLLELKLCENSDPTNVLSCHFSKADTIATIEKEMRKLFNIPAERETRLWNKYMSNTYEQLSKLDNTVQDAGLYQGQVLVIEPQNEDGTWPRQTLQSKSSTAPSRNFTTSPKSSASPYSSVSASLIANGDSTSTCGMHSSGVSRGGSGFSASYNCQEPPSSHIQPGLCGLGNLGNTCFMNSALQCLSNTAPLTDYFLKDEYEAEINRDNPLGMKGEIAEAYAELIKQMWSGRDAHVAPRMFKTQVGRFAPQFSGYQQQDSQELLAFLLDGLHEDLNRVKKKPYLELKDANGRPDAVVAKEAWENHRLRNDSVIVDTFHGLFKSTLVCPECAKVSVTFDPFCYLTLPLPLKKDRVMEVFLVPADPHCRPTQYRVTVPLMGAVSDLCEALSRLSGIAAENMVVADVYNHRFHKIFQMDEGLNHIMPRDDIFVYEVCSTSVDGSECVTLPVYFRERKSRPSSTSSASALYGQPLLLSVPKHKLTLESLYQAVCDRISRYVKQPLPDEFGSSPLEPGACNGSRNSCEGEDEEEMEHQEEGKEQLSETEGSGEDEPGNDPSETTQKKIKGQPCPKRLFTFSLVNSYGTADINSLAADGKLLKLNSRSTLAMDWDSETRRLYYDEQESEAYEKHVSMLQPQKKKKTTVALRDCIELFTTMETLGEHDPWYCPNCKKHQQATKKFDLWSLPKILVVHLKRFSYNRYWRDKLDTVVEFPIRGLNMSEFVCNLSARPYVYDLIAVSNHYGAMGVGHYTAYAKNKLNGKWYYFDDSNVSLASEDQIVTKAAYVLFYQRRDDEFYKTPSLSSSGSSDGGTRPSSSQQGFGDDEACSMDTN
In short: as §1

Measured: log2 ratio of Biotin-Ahx-Ub-VS probe labelling

USP34, sequence (Q70CQ2 whole entry, the tested form may be a part): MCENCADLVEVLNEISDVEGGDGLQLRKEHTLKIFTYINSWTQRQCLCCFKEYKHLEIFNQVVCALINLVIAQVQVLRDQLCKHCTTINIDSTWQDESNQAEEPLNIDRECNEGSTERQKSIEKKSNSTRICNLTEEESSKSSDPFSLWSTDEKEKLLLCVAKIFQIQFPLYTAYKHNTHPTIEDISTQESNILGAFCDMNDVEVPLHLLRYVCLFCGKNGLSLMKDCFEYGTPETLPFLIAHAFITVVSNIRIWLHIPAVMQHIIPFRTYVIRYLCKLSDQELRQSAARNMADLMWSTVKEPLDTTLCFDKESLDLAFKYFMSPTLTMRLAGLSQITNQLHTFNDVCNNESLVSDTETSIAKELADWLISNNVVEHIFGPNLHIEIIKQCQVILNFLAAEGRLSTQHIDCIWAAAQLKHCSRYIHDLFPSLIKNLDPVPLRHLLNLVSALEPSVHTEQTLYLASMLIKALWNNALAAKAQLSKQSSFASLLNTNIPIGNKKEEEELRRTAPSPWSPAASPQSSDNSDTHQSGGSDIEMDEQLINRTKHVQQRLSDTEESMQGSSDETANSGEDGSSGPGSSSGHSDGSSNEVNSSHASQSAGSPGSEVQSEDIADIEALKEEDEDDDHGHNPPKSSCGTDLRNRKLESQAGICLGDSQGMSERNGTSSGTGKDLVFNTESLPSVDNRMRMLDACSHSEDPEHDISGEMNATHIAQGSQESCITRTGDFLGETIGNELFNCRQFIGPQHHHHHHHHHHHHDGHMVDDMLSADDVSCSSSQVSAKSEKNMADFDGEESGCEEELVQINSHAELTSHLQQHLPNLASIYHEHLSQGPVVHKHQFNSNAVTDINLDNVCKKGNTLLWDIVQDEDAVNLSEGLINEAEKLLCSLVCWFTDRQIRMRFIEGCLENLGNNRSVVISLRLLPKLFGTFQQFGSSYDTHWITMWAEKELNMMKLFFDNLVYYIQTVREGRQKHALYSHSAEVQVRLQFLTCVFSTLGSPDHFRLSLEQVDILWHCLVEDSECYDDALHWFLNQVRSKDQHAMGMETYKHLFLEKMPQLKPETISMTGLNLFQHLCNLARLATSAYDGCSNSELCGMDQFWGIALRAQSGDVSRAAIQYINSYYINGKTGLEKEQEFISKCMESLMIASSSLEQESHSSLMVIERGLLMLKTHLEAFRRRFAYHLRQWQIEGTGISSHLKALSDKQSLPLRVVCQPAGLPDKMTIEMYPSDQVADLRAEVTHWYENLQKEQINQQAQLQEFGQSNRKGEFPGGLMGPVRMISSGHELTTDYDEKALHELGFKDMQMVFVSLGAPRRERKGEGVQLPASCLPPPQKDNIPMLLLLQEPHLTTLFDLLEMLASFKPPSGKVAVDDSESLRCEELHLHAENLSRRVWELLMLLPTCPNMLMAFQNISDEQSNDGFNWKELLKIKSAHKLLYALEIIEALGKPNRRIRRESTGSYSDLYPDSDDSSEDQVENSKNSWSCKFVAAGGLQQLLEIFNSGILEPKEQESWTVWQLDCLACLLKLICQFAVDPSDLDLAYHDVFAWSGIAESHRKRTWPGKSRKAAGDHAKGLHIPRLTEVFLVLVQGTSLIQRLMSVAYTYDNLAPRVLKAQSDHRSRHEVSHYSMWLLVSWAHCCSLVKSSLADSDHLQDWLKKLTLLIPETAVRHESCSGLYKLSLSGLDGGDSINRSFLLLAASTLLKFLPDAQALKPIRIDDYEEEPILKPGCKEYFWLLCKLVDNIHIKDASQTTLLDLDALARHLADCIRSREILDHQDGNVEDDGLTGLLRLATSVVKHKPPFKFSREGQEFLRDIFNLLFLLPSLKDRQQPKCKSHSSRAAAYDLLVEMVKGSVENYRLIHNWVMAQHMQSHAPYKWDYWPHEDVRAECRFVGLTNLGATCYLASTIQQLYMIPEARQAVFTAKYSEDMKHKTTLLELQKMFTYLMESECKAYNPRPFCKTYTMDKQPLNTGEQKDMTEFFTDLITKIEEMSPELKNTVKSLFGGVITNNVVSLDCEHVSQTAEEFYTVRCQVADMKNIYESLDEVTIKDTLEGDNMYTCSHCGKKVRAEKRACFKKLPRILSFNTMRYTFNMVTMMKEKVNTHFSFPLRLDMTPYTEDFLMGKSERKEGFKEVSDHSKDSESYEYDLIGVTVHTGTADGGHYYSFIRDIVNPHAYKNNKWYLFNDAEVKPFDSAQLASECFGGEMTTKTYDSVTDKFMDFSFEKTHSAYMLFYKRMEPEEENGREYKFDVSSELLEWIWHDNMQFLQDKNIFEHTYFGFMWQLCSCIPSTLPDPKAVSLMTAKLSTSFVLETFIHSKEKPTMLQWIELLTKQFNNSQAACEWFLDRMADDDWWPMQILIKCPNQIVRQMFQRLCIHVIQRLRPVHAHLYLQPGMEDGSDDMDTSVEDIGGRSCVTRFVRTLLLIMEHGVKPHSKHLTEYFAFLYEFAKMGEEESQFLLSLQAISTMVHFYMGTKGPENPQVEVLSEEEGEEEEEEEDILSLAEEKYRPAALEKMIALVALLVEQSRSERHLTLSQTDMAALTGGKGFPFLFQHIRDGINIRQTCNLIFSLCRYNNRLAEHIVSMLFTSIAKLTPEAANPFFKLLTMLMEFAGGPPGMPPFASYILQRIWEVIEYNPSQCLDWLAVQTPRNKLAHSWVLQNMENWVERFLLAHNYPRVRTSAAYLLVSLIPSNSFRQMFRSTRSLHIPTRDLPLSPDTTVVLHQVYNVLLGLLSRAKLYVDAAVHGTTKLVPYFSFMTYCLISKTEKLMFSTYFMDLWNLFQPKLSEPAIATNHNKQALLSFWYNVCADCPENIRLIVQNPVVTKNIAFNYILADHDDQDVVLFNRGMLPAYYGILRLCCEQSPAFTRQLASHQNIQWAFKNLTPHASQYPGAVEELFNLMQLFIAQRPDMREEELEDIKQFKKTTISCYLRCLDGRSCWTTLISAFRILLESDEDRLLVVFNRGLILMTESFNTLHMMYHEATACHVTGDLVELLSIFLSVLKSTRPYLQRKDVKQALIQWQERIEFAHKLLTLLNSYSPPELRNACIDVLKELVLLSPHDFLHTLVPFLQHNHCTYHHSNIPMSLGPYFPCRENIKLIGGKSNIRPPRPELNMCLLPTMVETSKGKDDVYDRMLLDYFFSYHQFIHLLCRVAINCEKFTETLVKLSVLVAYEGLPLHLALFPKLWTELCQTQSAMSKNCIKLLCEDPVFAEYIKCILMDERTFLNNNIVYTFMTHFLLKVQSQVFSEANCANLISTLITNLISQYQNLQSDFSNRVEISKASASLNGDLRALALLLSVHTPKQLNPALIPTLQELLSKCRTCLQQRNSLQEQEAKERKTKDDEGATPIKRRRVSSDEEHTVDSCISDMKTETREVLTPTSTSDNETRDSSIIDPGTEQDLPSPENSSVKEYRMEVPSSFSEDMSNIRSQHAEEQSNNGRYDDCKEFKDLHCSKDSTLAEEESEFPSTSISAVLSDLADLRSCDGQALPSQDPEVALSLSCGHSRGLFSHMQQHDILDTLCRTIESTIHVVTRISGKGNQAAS

Cl.Cn1ncc2c1CCCC2NC(=O)CCl (stereo not given)
inactive: USP34 -0.0828 | USP36 -0.298 | USP38 -0.175 | USP39 -0.0961 | USP4 0.00214
